PubChem BioAssay (EPA / NIEHS)
“And” between values parts separate entries of the source, which are not always exact repeats. Equal entries are not always repeated. Records with an inconclusive call do not appear. The source made the active and inactive calls. The calls were made as follows: active = hit-call score of the fitted dose curve at least 0.9, where 1 is the maximum; inconclusive = response in the unintended direction; inactive = score below 0.9.

Legend:
[1] = target: human Peripheral-type Benzodiazepine Receptor (PBR), TSPO (gene 706) (UniProt P30536); experiment: NVS_MP_hPBR: NovaScreen (NVS) Membrane Protein Assay for human Peripheral-type Benzodiazepine Receptor (PBR) (AID 2283331);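 also: hits reduce radioligand binding relative to DMSO baseline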
Procedure, shortened: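 Human colonic cell membranes were incubated with test chemical for 1 hour; radioligand binding was measured by filter-based scintillation counting. Primary screen ran in duplicate at 25 uM, with actives followed in concentration series; loss of signal versus DMSO baseline.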

[2] = target: Voltage-gated inwardly rectifying potassium channel KCNH2 (Homo sapiens) (UniProt Q12809); experiment: NVS_IC_hKhERGCh: NovaScreen (NVS) Ion Channel Assay for human Potassium Channel ERG (KhERGCh) (AID 2283333)
Procedure, shortened: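 Cell-free radioligand competition binding on hERG protein extracted from CHO cells, read by filter-based scintillation counting 0.75 h after dosing. Primary screen at 25 uM in duplicate, actives followed in concentration series. Signal loss fitted versus DMSO.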

[3] = target: rat Peripheral-type Benzodiazepine Receptor (PBR), Tspo (gene 24230) (UniProt P16257); experiment: NVS_MP_rPBR: NovaScreen (NVS) Membrane Protein Assay for rat Peripheral-type Benzodiazepine Receptor (PBR) (AID 2283335)
Procedure, shortened: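 Radioligand displacement, rat kidney membrane prep, 1 h exposure, filter-based scintillation read; DMSO baseline, loss-of-signal scored. Primary screen at 25 uM in duplicate, actives followed up in concentration series.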

[4] = NVS_IC_rCaBTZCHL: NovaScreen (NVS) Ion Channel Assay for Calcium Channel, Type L, Benzothiazepine Site (CaBTZCHL) (AID 2283337)
Procedure, shortened: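 Competitive displacement of a site-specific radioligand from rat cortex membranes, measured as signal loss against DMSO baseline by filter radiodetection after 1.5 h. Single-point 25 uM primary screen.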

[5] = target: rat Glutamate, MK-801 Agonist Site (GluNMDA_MK801), Grin1 (gene 24408) (UniProt P35439); experiment: NVS_LGIC_rGluNMDA_MK801_Agonist: NovaScreen (NVS) Ligand-Gated Ion Channel Assay for rat Glutamate, MK-801 Agonist Site (GluNMDA_MK801) (AID 2283340)
Procedure, shortened: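 Radioligand binding at MK-801 site in rat forebrain membranes, 1.5 h incubation, filter-based scintillation counting. Initially 25 uM in duplicate; actives then run in concentration-response up to 50 uM, fitted for gain of signal versus DMSO.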

[6] = target: rat Oxytocin Receptor (OXT), Oxtr (gene 25342) (UniProt P70536); experiment: NVS_GPCR_rOXT: NovaScreen (NVS) G Protein-Coupled Receptor Assay for rat Oxytocin Receptor (OXT) (AID 2283330)
Procedure, shortened: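 Radioligand displacement on rat uterine membranes, 1 h incubation, filter-based scintillation counting. Chemicals were screened in duplicate at 25 uM, and those passing threshold were retested in concentration-response up to 50 uM. Loss of binding was fitted versus DMSO.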

[7] = target: human Androgen Receptor (AR), AR (gene 367) (UniProt P10275); experiment: NVS_NR_hAR: NovaScreen (NVS) Nuclear Receptor Binding Assay for human Androgen Receptor (AR) (AID 2283332)
Procedure, shortened: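 Actives from a duplicate 25 uM single-point screen went on to concentration series. Read-out after 20 h was scintillation counting of displaced radioligand in LnCAP extract, with DMSO as baseline.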

Sequence of rat Peripheral-type Benzodiazepine Receptor (PBR), Tspo (gene 24230) (P16257 whole entry, looked up): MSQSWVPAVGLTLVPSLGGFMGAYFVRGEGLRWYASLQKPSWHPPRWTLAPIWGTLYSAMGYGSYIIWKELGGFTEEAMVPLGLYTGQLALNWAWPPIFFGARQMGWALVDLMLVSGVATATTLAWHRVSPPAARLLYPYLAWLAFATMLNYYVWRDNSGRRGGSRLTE
Sequence of human Peripheral-type Benzodiazepine Receptor (PBR), TSPO (gene 706) (P30536 whole entry, looked up): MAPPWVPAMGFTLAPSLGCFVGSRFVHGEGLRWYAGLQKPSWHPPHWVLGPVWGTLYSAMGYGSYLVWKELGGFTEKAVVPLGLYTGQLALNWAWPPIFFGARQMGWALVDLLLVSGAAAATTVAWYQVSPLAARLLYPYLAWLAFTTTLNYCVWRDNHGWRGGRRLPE
Sequence of human Androgen Receptor (AR), AR (gene 367) (P10275 whole entry, looked up): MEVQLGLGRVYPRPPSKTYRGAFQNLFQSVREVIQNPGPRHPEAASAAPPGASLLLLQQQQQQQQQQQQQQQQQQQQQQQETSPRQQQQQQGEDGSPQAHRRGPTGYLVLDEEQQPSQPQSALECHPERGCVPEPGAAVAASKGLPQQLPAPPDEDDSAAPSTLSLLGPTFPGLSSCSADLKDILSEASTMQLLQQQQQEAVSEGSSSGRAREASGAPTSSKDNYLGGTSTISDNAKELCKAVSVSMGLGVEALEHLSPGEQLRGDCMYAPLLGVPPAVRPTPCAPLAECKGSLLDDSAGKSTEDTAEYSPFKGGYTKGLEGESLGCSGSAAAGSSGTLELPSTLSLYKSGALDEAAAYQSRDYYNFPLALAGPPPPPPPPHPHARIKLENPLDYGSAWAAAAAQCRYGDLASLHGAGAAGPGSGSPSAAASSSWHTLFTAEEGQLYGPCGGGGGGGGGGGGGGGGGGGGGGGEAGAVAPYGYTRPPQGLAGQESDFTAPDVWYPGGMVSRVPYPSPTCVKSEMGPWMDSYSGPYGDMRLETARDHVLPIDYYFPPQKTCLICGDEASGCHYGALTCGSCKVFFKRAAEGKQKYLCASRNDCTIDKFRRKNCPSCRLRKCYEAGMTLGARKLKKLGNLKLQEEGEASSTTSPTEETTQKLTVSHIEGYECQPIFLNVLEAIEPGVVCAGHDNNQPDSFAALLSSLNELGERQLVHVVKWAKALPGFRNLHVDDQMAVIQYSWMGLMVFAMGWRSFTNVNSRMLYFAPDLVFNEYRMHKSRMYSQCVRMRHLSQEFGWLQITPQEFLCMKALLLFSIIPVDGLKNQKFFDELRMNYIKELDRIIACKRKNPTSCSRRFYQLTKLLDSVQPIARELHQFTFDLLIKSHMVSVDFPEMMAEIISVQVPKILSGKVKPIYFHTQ
Sequence of Voltage-gated inwardly rectifying potassium channel KCNH2 (Homo sapiens) (Q12809 whole entry, looked up): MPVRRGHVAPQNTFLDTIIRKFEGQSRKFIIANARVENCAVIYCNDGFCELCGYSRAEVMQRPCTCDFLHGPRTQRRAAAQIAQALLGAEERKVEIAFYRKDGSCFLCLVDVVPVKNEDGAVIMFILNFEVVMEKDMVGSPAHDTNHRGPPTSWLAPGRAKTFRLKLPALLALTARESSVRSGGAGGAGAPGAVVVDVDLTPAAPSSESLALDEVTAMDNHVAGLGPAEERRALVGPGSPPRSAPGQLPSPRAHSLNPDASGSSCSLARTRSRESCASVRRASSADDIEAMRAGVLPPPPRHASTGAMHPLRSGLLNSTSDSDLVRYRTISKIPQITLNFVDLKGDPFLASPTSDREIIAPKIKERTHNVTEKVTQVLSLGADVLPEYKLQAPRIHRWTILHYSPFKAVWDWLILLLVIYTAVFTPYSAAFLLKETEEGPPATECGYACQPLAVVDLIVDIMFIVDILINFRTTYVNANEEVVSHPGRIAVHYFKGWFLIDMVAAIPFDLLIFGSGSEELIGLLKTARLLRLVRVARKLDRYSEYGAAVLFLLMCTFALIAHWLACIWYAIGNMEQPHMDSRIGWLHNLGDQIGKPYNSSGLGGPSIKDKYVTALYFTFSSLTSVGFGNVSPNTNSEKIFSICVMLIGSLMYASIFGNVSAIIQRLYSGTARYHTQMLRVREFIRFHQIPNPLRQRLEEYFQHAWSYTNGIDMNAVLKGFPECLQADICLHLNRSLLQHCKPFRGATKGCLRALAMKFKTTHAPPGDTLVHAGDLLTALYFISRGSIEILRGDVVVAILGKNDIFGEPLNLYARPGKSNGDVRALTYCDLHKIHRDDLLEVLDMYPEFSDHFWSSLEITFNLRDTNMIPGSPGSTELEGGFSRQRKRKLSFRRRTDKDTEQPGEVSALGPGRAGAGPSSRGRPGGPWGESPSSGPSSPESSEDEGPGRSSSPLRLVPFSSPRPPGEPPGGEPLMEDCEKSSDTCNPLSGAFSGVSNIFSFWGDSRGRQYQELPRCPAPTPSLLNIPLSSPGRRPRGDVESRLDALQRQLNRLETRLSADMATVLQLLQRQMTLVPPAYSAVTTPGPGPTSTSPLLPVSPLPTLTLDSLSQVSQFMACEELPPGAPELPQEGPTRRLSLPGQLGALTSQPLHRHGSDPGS
Sequence of rat Oxytocin Receptor (OXT), Oxtr (gene 25342) (P70536 whole entry, looked up): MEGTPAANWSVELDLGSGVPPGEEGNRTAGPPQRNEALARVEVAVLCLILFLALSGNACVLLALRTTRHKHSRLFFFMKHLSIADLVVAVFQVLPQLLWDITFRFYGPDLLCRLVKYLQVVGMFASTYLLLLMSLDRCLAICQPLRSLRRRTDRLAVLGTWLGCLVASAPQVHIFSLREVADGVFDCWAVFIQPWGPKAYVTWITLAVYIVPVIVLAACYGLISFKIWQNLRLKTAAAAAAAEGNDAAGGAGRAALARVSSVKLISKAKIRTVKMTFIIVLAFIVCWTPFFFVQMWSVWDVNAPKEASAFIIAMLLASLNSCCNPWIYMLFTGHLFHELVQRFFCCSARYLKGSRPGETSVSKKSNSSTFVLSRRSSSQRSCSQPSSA

CCN1CCC2(CC1)COc1cc3c(cc12)N(C(=O)c1ccc(-c2ccc(-c4nnc(C)o4)cc2C)cc1)CC3
AC50 [1]: 2.37 µM (active) | outcome [2]: inactive | AC50 [3]: 6.5 µM (active) | AC50 [4]: 4.16 µM (active) | AC50 [5]: 39.1 µM (active)

CCC[CH2][Sn]([CH2]CCC)([CH2]CCC)[O]C(=O)c1ccccc1
AC50 [1]: 5.59 µM (active)

COP(=S)(OC)Oc1c(Cl)cc(C)cc1Cl
AC50 [1]: 9.23 µM (active) | outcome [3]: inactive

CCOP(=S)(OCC)SCCS(=O)(=O)CC
AC50 [1]: 30.7 µM (active)

CC(=O)[O][Hg][c]1ccccc1
AC50 [6]: 15.7 µM (active) | AC50 [7]: 16.9 µM (active)

CC(C)CCCCCCOC(=O)c1ccccc1C(=O)OCCCCCCC(C)C
outcome [1]: inactive

COP(=S)(OC)Oc1ccc(Sc2ccc(OP(=S)(OC)OC)cc2)cc1
AC50 [1]: 1.16 µM (active) and 16.9 µM (active) | AC50 [7]: 17.9 µM (active) | AC50 [3]: 0.307 µM (active) | AC50 [4]: 25 µM (active)

Clc1ccc(COC(Cn2ccnc2)c2ccc(Cl)cc2Cl)cc1 (configuration not stated)
AC50 [1]: 1.09 µM (active) | AC50 [3]: 1.63 µM (active)

COP(=S)(OC)Oc1ccc(S(=O)(=O)N(C)C)cc1
AC50 [1]: 5.32 µM (active) | AC50 [3]: 1.45 µM (active)

Nc1ccc(-c2ccc(N)c(Cl)c2)cc1Cl
AC50 [1]: 9.91 µM (active) | outcome [3]: inactive

COc1cc(-c2ccc(N)c(OC)c2)ccc1N
AC50 [1]: 19.4 µM (active) | AC50 [3]: 2.75 µM (active) and 2.71 µM (active)

Cc1ccccc1C(=O)Nc1cccc(OC(C)C)c1
AC50 [1]: 1.12 µM (active) | AC50 [3]: 1.13 µM (active)

c1cc[c]([Hg][c]2ccccc2)cc1
AC50 [1]: 0.372 µM (active)
